SMARCA2 activ – SMARCA2 (BRM) function activators, primary screen, cell-based, luminescence, high throughput; MG213 cells, MMTV-luciferase reporter, dexamethasone, overnight; activation, % at 9.1 µM; 370,000 tested, 1% active; in the data active means activation above about 7.8%;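 further: 0% = vehicle wells and 100% = reference activator wells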
DAX1 inh-1 – DAX1 (NR0B1) inhibitors, primary screen, cell-based, HEK293, Gal4-DAX1, luciferase luminescence. HEK293 Gal4-DAX1 luciferase reporter. inhibition, % at 6.75 µM. 340,000 tested, 0.99% active;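 active means inhibition above the mean over all tested compounds plus 3 SD, cut at about 4.2% in these data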;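 further: 0% = DAX1-transfected cells with DMSO and 100% = empty-vector control cells with DMSO; inhibition shows as a rise in luminescence from relieved DAX1 repression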
Target sequence (P51843 207-470 limits assumed): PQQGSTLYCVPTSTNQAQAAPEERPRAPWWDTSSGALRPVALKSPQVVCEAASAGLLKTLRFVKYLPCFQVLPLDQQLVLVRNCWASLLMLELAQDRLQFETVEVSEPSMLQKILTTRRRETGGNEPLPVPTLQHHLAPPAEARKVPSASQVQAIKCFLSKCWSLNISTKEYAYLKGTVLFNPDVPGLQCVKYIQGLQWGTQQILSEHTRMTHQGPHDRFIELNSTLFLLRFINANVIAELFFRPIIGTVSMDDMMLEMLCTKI
hcDAF12 agonist – H. contortus DAF-12 nuclear receptor activators, primary screen, cell-based, luminescence, HEK293, lit1-tk-luc reporter | HEK293 hcDAF-12 lit1-tk-luc reporter; 0% DMSO, 100% Δ7-dafachronic acid | activation, % at 6.8 µM | 370,000 tested, 1.4% active | AID 652067, 2013;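 active means activation above the mean of all tested compounds plus 3 SD, cut at about 5.5% in these data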;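 further: 100% = response to 3 µM Δ7-dafachronic acid high control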
ssDAF12 agonist – S. stercoralis DAF-12 nuclear receptor activators, primary screen, cell-based, luminescence, HEK293, GRIP1 co-expression, lit1-tk-luc; 370,000 tested, 1% active; activation, % at 6.8 µM; HEK293 ssDAF-12/GRIP1 lit1-tk-luc reporter; % of 3 µM dafachronic acid response; AID 652126, 2013; Nuclear hormone receptor DAF-12 (Strongyloides stercoralis);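 active means activation above the mean over all tested compounds plus 3 SD, cut at about 0.9% in these data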;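 further: 0% = DMSO-only wells and 100% = 3 µM delta7-dafachronic acid wells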
DAX1 inh-2 – DAX1 (NR0B1) inhibitors on StAR promoter, primary screen, cell-based, luminescence, SF-1 (NR5A1), full-length DAX-1 | HEK293T StAR-luciferase reporter, SF-1/DAX-1 repression relief | inhibition, % at 6.8 µM | 370,000 tested, 1.1% active | AID 652010, 2013;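 active means inhibition above the mean over all tested compounds plus 3 SD, cut at about 3.6% in these data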;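 further: 0% = DAX-1 cells with DMSO and 100% = cells lacking DAX-1 with DMSO; higher inhibition means more luminescence from relief of DAX-1 repression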
hgDAF-12 ag – H. glycines DAF-12 receptor agonists, primary screen, cell-based, luminescence, HEK293, GAL4 fusion, UAS-luciferase | HEK293 GAL4-hgDAF12 UAS-luciferase reporter, agonist luminescence; normalized to butyrate control | activation, % at 6.8 µM | 370,000 tested, 1.8% active;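 active means activation above a cutoff set at the mean of all screened compounds plus 3 SD, cut at about 10% in these data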;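 further: 0% = DMSO wells and 100% = sodium butyrate wells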
DAX1 inh confirm – DAX1 (NR0B1) inhibitors relieving SF-1 repression, confirmation, cell-based, luminescence, HEK293T, full-length DAX-1, SF-1 activated StAR promoter | shares compounds with DAX1 inh-2 | HEK293T StAR-promoter luciferase reporter, SF-1/DAX-1 repression | inhibition, % at 6.8 µM | 2,400 tested, 87% active | AID 652134, 2013;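 active means inhibition above the average of every tested compound plus 3 SD, cut at about 3.8% in these data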;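 further: 0% = DAX-1 cells with DMSO and 100% = no DAX-1 control cells with DMSO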
SF1 AF2mut Luc – StAR reporter signal changes without DAX1, counter-screen for DAX1 inhibitor project, cell-based, luminescence, AF-2 mutant SF-1, transactivation; shares compounds with DAX1 inh-2; HEK293 StAR-luciferase, SF-1 AF2 mutant; inhibition, % at 6.8 µM; 2,400 tested, 78% active; AID 652136, 2013;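 active means inhibition above the mean of all tested compounds plus 3 SD, cut at about 3% in these data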;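 further: 0% = DAX-1 transfected cells with DMSO and 100% = cells without DAX-1 with DMSO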
SMARCA2 conf – SMARCA2 (BRM) function activators, confirmation, cell-based, luminescence, triplicate | MG213 cells, MMTV-luciferase with dexamethasone, overnight; MG213 cells expressing E1A, Rb sequestered; DMSO wells 0%, reference activator 100% | activation, % at 9.1 µM | shares compounds with SMARCA2 activ | 3,500 tested, 30% active;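 active means activation above its plate's cutoff, the mean activation of tested wells plus 3 SD, cut at about 7.9% in these data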
VP16 Luc act – GAL4-VP16 luciferase reporter activation, counter-screen for SMARCA2 (BRM) activator project, cell-based, pG5luc, luminescence, high throughput; shares compounds with SMARCA2 activ; HEK293 GAL4-VP16 pG5luc reporter; scaled: DMSO wells 0%, SAHA wells 100%; activation, % at 9.1 µM; 3,500 tested, 41% active;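 active means activation above the solvent-only control well mean plus 3 SD, averaged across control plates, cut at about 5.2% in these data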
LXRb hcDAF ctr – LXR agonists, Gal4 luciferase reporter, confirmation, counter-screen for hcDAF-12 agonist project, cell-based, luminescence, HEK293, H. contortus campaign; shares compounds with hcDAF12 agonist; HEK293 Gal4-LXR tk-luc reporter, 24 h; normalized: DMSO 0%, positive control 100%; activation, % at 6.8 µM; 3,400 tested, under 10 active; AID 743027, 2013;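 active means mean percent activation of the reporter above a cutoff set as the average over tested compounds plus their standard deviation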
Target sequence (P55055 whole entry, looked up, the tested form may be a part): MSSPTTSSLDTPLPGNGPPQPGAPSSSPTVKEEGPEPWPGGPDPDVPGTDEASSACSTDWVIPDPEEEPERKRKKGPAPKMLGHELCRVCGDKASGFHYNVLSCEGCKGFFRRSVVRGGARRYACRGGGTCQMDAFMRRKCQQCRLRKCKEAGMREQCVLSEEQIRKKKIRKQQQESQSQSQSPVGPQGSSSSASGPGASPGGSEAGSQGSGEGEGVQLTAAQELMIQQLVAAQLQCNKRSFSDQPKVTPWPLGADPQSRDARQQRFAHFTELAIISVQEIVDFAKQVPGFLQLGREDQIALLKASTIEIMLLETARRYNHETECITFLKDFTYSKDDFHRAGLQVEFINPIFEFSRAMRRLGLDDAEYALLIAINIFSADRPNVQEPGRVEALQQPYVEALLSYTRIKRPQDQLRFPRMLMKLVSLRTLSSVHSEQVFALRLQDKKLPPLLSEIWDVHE
hcDAF12 ag – H. contortus DAF-12 receptor agonists, confirmation, cell-based, luminescence, HEK293, lit1-tk-luc, triplicate; AID 743032, 2013; HEK293 hcDAF-12 lit1-tk-luc reporter; % of Δ7-dafachronic acid response; activation, % at 6.8 µM; shares compounds with hcDAF12 agonist; 3,400 tested, 61% active;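 active means mean activation across triplicate tests above the threshold derived from the earlier primary screen, cut at about 5.5% in these data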;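 further: 0% = DMSO only wells and 100% = 3 µM Δ7-dafachronic acid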
hgDAF12 conf – H. glycines DAF-12 receptor agonists, confirmation, cell-based, luminescence, HEK293, GAL4-LBD fusion; HEK293 GAL4-hgDAF12 luciferase reporter, agonist mode; percent of butyrate response; shares compounds with hgDAF-12 ag; 3,300 tested, 80% active; activation, % at 6.8 µM;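 active means mean activation over triplicate wells above the hit cutoff derived from the earlier primary screen, cut at about 11% in these data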;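 further: 0% = DMSO low control and 100% = 2 mM sodium butyrate high control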
LXRb DAF12 ctr – LXR agonists, Gal4 luciferase reporter, confirmation, counter-screen for hgDAF-12 agonist project, cell-based, luminescence, HEK293, H. glycines campaign. shares compounds with hgDAF-12 ag. 24 h. activation, % at 6.8 µM. 3,300 tested, under 10 active. AID 743051, 2013;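 active means mean activation of the triplicate above a set limit carried over from the primary screen, none filed active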
Numbers without * were called inactive; nt = no result shown. Compounds with a hit are over-represented: about 4.8% of the library has one in this group of screens.

SMILES | SMARCA2 activ | DAX1 inh-1 | hcDAF12 agonist | ssDAF12 agonist | DAX1 inh-2 | hgDAF-12 ag | DAX1 inh confirm | SF1 AF2mut Luc | hgDAF12 conf | LXRb DAF12 ctr | others
CCc1cc(C(=O)O)c(NC(=O)/C=C/c2ccc(OC)c(OC)c2)s1 | -1 | 0 | -1 | -2 | 0 | -2 | nt | nt | nt | nt
CC(NC(=O)COC(=O)CN1C(=O)C2CCCCC2C1=O)c1ccccc1 (centres undefined) | -3 | 1 | -1 | -1 | 1 | -3 | nt | nt | nt | nt
C[C@H](CO)N1C[C@H](C)[C@H](CN(C)Cc2cncnc2)Oc2cc(Br)ccc2S1(=O)=O | 0 | 0 | -1 | -1 | -1 | 3 | nt | nt | nt | nt
Brc1ccc(OCc2cn3ccccc3n2)cc1 | 2 | 0 | 4 | 0 | 6.5* | 20* | 9.2* | 4.6* | 16* | 1
O=C(CSc1ccccn1)N1CCc2ccccc21 | 6 | 1 | 2 | 0 | 6.9* | 16* | 12* | 5.7* | 14* | 1
CC1CCCC(C)N1C(=O)COC(=O)C1CCN(S(=O)(=O)c2c(Cl)cccc2Cl)CC1 (centres undefined) | -1 | 1 | -1 | -1 | 0 | 1 | nt | nt | nt | nt
CCCC(=O)NCc1nc2ccccc2n1C | -1 | 0 | 1 | -1 | 0 | 0 | nt | nt | nt | nt
CCCC1(c2ccccc2)NC(=O)N(CC(=O)Nc2cc(S(=O)(=O)N3CCOCC3)ccc2Cl)C1=O (centres undefined) | 0 | 0 | -1 | -2 | 1 | -3 | nt | nt | nt | nt
Cc1cc(C(=O)Nc2nc(C)c(C(=O)N(C)C)s2)ccc1[N+](=O)[O-] | 4 | 1 | 3 | 0 | 4.6* | 14* | 13* | 5.4* | 11* | 1
COc1ccc2cc(CCC(C)=O)ccc2c1 | 3 | 3 | 3 | 0 | 5.2* | 14* | 9.6* | 7.9* | 16* | 1
Cc1cccnc1NC(=O)Cn1nc(-c2ccccc2)oc1=S | 1 | 1 | 4 | 1.0* | 4.9* | 19* | 12* | 7.5* | 17* | 1
COCC(=O)Nc1c(C(=O)Nc2ccc3c(c2)OCCO3)oc2ccccc12 | -1 | 1 | 3 | -1 | 4.6* | 17* | 8.6* | 5.9* | 18* | 1
COc1ccc(/C=C2\Cc3ccccc3C2=O)cc1OC | 6 | 1 | 0 | -1 | 0 | 3 | nt | nt | nt | nt
COc1ccccc1NC(C)=O | 3 | 0 | 0 | -2 | -1 | 0 | nt | nt | nt | nt
Cc1cc(C)c(C#N)c(SCc2nnc(-c3ccccc3[N+](=O)[O-])o2)n1 | 6 | 0 | 4 | 1 | 5.1* | 16* | 18* | 4.6* | 11* | 1
CCN(CC(=O)Nc1c(F)cccc1F)C(=O)CCN1C(=O)C2CC=CCC2C1=O (centres undefined) | -2 | 1 | 1 | 0 | 2 | 2 | nt | nt | nt | nt
CNc1nc(N2CCc3ccccc32)ncc1F | 3 | 4 | 5.8* | 1 | 5.1* | 15* | 11* | 5.0* | 15* | 1
CCC(=O)Nc1cc(-c2cc3ccccc3oc2=O)ccc1OC | 9.3* | 2 | 1 | -1 | 5.0* | 14* | 9.3* | 6.0* | 15* | 1 | SMARCA2 conf=11*;VP16 Luc act=9.6*
Cn1ccnc1SCC(=O)N1CCc2ccccc21 | 8.2* | 2 | 3 | 0 | 5.5* | 20* | 7.1* | 5.6* | 9 | 0 | SMARCA2 conf=11*;VP16 Luc act=8.7*
O=C(Nc1ccccc1)c1ccc2ccccc2n1 | 2 | 5.6* | 18* | 1.9* | 5.4* | 19* | 13* | 9.8* | 22* | 1 | LXRb hcDAF ctr=1;hcDAF12 ag=16*
COc1cccc(OC)c1C(=O)Nc1cccc(-c2ccc(N3CCOCC3)nn2)c1 | 4 | 3 | 2 | -1 | 5.1* | 14* | 4.0* | 3.4* | 10 | 0
COc1cccc(CCNC(=O)c2cc(COc3ccc(C)c(C)c3)on2)c1OC | 1 | 4.4* | 4 | 0 | 4.6* | 14* | 7.8* | 3.4* | 16* | 1
